Experimental data: PubChem BioAssay (EPA / NIEHS)
Inconclusive results are not listed. The source made the active and inactive calls. How the source made its calls, unless noted: active means hit-call score of the fitted dose curve at least 0.9, where 1 is the maximum; inactive means score below 0.9.

Columns and labels:
[1] = ATG_DR4_LXR_CIS: Attagene CIS-FACTORIAL HepG2 Assay for human Liver X Receptor (LXR), DR4 submotif (AID 2282929); details: HepG2 Attagene DR4 cis-reporter, mRNA transcription; actives raise or lower the signal
Procedure, shortened: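 The endpoint is DR4-element-driven reporter transcripts after 24 h chemical exposure of transfected HepG2 cells. These were measured via RT-PCR and capillary electrophoresis, and gain or loss of signal was fitted relative to DMSO controls.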

[2] = biological target: Transcription factor E2F1 (Homo sapiens) (UniProt Q01094); experiment: ATG_E2F_CIS: Attagene CIS-FACTORIAL HepG2 Assay for human E2F Transcription Factor 1 (AID 2282935); details: HepG2 Attagene cis-reporter, E2F reporter RNA transcripts; actives raise or lower the signal
Chain of Transcription factor E2F1 (Homo sapiens) (Q01094 whole entry, looked up): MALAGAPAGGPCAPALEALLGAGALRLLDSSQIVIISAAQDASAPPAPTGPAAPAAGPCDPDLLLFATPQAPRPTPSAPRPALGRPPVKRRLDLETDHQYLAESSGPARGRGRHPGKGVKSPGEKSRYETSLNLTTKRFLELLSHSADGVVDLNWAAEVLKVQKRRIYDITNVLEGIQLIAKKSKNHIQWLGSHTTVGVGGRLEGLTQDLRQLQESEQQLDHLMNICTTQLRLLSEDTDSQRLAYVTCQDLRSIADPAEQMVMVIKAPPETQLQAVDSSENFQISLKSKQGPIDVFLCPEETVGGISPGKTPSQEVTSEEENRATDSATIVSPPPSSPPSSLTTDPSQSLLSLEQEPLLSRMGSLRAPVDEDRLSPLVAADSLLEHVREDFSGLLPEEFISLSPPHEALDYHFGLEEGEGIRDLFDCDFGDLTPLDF
Procedure, shortened: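 First, HepG2 cells were transfected with reporter transcription units. Next, they were dosed for 24 h. Then RNA was isolated, converted to cDNA, PCR-amplified, FAM-labeled, HpaI-digested and analyzed by capillary electrophoresis.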

[3] = ATG_GRE_CIS: Attagene CIS-FACTORIAL HepG2 Assay for human Glucocorticoid Response Elements (GRE) (AID 2282947); details: HepG2 GRE cis-reporter, Attagene multiplex mRNA; actives raise or lower the signal
Procedure, shortened: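 Cells (HepG2) bearing transfected cis-promoter reporter transcription units were treated with chemical for 24 hours. Reporter mRNA was measured via RT-PCR with capillary electrophoresis, and activity was fitted in both directions relative to DMSO.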

[4] = biological target: Hypoxia-inducible factor 1-alpha (Homo sapiens) (UniProt Q16665); experiment: ATG_HIF1a_CIS: Attagene CIS-FACTORIAL HepG2 Assay for human Hypoxia Inducible Factor 1 (HIF1A) (AID 2282951); details: HepG2 Attagene cis-factorial HIF1a reporter transcription; actives raise or lower the signal
Chain of Hypoxia-inducible factor 1-alpha (Homo sapiens) (Q16665 whole entry, looked up): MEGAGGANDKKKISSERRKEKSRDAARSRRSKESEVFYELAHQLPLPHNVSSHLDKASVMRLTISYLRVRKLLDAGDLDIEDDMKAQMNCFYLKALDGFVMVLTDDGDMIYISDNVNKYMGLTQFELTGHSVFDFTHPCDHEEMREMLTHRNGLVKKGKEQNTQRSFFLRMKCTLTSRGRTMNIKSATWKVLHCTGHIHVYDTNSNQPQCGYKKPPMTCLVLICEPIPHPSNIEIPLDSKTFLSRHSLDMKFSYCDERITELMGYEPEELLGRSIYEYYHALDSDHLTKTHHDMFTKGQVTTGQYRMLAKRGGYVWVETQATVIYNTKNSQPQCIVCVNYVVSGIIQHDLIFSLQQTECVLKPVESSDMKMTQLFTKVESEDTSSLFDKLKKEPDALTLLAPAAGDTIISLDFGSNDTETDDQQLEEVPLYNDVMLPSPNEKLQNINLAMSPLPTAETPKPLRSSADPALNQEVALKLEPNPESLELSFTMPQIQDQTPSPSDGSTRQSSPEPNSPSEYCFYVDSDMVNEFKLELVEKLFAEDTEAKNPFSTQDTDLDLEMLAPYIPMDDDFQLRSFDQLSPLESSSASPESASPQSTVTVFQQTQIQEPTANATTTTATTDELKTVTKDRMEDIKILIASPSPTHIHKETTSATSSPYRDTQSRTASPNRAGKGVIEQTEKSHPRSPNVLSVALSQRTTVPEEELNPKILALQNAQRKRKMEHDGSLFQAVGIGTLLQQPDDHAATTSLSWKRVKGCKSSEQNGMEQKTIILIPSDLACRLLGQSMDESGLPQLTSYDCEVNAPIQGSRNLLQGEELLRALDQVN
Procedure, shortened: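 Activity is fitted in both directions relative to DMSO. Reporter transcripts are read by RT-PCR, fluorescent primer extension and capillary electrophoresis after 24 h chemical treatment. The cells are HepG2 carrying transiently transfected cis-element-driven reporter units responding to endogenous factors.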

[5] = biological target: Hepatocyte nuclear factor 6 (Homo sapiens) (UniProt Q9UBC0); experiment: ATG_HNF6_CIS: Attagene CIS-FACTORIAL HepG2 Assay for human Hepatocyte Nuclear Factor 6 (HNF6) (AID 2282952); details: HepG2 Attagene cis-factorial HNF6 reporter transcription; actives raise or lower the signal
Chain of Hepatocyte nuclear factor 6 (Homo sapiens) (Q9UBC0 whole entry, looked up, the tested form may be a part): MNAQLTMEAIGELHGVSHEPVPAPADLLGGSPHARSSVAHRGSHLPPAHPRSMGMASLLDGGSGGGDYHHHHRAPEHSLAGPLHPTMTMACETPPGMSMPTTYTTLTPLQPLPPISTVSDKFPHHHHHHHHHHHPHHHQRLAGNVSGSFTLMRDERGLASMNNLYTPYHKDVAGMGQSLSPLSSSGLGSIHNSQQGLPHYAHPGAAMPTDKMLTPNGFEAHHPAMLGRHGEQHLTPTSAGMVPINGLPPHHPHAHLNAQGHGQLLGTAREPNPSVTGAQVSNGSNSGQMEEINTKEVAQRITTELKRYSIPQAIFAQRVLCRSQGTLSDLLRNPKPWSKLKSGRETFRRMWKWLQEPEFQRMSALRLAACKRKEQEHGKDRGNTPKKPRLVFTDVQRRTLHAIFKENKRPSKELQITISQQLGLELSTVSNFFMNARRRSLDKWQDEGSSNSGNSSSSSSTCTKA
Procedure, shortened: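 Using cis-element reporters in HepG2 liver cells, the assay tracks endogenous factor-driven transcription 24 h post-dosing. Signal comes from 6-FAM-labelled, HpaI-digested RT-PCR fragments, with gain or loss scored against DMSO.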

[6] = biological target: Heat shock factor protein 1 (Homo sapiens) (UniProt Q00613); experiment: ATG_HSE_CIS: Attagene CIS-FACTORIAL HepG2 Assay for human Heat Shock Transcription Factor 1 (HSE) (AID 2282953); details: HepG2 HSE cis-reporter, Attagene RNA transcription; actives raise or lower the signal
Chain of Heat shock factor protein 1 (Homo sapiens) (Q00613 whole entry, looked up): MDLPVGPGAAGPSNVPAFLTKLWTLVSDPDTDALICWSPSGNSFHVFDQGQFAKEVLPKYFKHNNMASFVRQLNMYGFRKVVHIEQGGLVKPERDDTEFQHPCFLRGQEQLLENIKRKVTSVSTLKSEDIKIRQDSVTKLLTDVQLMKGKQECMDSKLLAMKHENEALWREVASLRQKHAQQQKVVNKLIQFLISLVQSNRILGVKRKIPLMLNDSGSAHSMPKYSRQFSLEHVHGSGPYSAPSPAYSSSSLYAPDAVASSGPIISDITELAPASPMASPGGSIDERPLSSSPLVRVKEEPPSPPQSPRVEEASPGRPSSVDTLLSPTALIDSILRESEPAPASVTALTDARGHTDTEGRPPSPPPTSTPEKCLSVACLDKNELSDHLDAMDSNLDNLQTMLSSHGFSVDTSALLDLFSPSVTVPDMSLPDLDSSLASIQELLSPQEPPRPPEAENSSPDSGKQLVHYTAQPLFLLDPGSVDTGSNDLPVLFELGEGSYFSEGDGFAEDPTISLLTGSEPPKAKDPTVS
Procedure, shortened: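 Endogenous transcription factor activity in transiently transfected HepG2, read as reporter mRNA by RT-PCR with fluorescent capillary electrophoresis after 24 h. Gain or loss of signal fitted versus DMSO baseline.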

[7] = ATG_TA_CIS: Attagene CIS-FACTORIAL HepG2 Assay for human TA Basal Promoter (AID 2282964); details: HepG2 Attagene CIS-factorial TA basal promoter reporter; actives raise or lower the signal
Procedure, shortened: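 Background-control readout: TA basal promoter reporter mRNA, fitted in both directions relative to DMSO. Measured by RT-PCR and capillary electrophoresis 24 hours after treating HepG2 human liver cells transiently carrying multiplexed cis-regulated reporter constructs.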

[8] = ATG_TGFb_CIS: Attagene CIS-FACTORIAL HepG2 Assay for human Transforming Growth Factor (TGF) (AID 2282967); details: HepG2 Attagene CIS TGFb reporter, mRNA transcription; actives raise or lower the signal
Procedure, shortened: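 Endogenous TGFB1-linked transcription factor activity read as reporter mRNA via RT-PCR and capillary electrophoresis, 24 h after dosing transiently transfected HepG2 cells. Gain or loss of signal fitted relative to DMSO.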

[9] = biological target: Transcriptional activator Myb (Homo sapiens) (UniProt P10242); experiment: ATG_Myb_CIS: Attagene CIS-FACTORIAL HepG2 Assay for human Myeloblastosis (Myb) Proto-Oncogene Transcription Factor (AID 2282986); details: HepG2 Attagene CIS-FACTORIAL Myb reporter transcription; actives raise or lower the signal
Chain of Transcriptional activator Myb (Homo sapiens) (P10242 whole entry, looked up): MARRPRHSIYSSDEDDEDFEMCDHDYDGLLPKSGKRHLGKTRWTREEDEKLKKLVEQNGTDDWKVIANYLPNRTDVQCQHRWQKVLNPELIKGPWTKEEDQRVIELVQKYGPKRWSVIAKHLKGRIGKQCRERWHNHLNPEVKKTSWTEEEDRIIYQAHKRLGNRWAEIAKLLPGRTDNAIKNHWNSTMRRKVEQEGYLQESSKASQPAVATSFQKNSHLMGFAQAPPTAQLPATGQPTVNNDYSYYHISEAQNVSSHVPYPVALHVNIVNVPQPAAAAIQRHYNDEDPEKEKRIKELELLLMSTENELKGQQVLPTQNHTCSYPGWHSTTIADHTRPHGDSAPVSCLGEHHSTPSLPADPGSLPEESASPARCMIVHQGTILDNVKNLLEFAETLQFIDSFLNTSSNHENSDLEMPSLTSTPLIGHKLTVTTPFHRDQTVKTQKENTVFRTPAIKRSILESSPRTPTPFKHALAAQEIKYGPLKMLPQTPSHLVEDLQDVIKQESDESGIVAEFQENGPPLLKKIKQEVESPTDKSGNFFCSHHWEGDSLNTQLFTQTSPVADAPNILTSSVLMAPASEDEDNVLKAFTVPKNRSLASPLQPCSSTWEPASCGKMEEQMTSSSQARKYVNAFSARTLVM
Procedure, shortened: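 Reporter mRNA is quantified by RT-PCR and capillary electrophoresis 24 h after dosing HepG2 cells transfected with cis-regulated reporter units, which track endogenous transcription factor activity. Gain and loss of signal are fitted versus DMSO baseline.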

[10] = biological target: Nuclear respiratory factor 1 (Homo sapiens) (UniProt Q16656); experiment: ATG_NRF1_CIS: Attagene CIS-FACTORIAL HepG2 Assay for human Nuclear Respiratory Factor 1 (NRF1) Orphan Gene (AID 2282987); details: HepG2 NRF1 cis-element reporter, Attagene multiplex; actives raise or lower the signal
Chain of Nuclear respiratory factor 1 (Homo sapiens) (Q16656 whole entry, looked up): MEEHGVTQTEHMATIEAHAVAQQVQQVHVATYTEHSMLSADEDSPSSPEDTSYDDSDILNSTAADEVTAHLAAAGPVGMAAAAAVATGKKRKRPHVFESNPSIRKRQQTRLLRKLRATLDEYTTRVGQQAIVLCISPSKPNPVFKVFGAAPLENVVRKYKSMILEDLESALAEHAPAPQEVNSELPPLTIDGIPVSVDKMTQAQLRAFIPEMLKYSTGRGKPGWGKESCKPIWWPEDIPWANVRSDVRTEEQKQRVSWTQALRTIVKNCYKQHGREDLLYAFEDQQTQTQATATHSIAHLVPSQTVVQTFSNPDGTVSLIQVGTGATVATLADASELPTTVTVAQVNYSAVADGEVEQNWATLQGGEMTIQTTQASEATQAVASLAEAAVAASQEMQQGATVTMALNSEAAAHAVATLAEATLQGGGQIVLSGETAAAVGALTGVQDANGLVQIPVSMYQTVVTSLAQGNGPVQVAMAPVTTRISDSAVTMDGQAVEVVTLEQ
Procedure, shortened: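 Endogenous NRF1-driven reporter transcription in transfected HepG2 cells after 24 h treatment. Readout: RT-PCR products, 6-FAM labelled and resolved by capillary electrophoresis; changes fitted both directions relative to DMSO.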

[11] = ATG_NFI_CIS: Attagene CIS-FACTORIAL HepG2 Assay for human Nuclear Factor I (NFI) (AID 2282989); details: HepG2 cis-regulatory reporter, NFI response element transcription; actives raise or lower the signal
Procedure, shortened: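 Reporter transcripts were measured by RT-PCR with fluorescent primer extension and capillary electrophoresis 24 h post-treatment. HepG2 cells carried transiently transfected cis-regulated reporter constructs reporting endogenous factor activity; gain or loss fitted against DMSO baseline.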

[12] = biological target: Myc proto-oncogene protein (Homo sapiens) (UniProt P01106); experiment: ATG_Myc_CIS: Attagene CIS-FACTORIAL HepG2 Assay for human Myelocytomatosis (Myc) Proto-Oncogene Transcription Factor (AID 2282990); details: HepG2, Attagene cis-reporter transcription factor activity; actives raise or lower the signal
Chain of Myc proto-oncogene protein (Homo sapiens) (P01106 whole entry, looked up): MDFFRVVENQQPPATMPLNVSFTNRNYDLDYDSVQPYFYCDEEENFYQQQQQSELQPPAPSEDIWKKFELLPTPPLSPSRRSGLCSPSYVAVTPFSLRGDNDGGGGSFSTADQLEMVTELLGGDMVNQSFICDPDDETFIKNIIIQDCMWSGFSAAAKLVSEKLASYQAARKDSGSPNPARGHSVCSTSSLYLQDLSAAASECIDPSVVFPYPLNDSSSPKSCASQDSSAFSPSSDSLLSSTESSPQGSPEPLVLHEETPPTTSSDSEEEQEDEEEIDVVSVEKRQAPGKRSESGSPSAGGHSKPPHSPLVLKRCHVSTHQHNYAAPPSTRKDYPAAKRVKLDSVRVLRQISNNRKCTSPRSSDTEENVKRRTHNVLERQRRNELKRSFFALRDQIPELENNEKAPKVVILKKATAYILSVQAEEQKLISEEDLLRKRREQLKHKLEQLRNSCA
Procedure, shortened: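 HepG2 cells transiently transfected with multiple cis-promoter-driven reporter transcription units, so endogenous TF activity is read. After 24 h compound exposure, reporter mRNA was quantified by RT-PCR, 6-FAM labelling, HpaI digestion and capillary electrophoresis; bidirectional fit versus DMSO.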

[13] = ATG_NRF2_ARE_CIS: Attagene CIS-FACTORIAL HepG2 Assay for human Nuclear Factor Erythroid 2 Related Factor 2 (NFR2) response to Antioxidant Response Elements (ARE) (AID 2282992); details: HepG2 Attagene ARE/NRF2 reporter, transcription factor activity; actives raise or lower the signal
Procedure, shortened: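 Endogenous transcription factor activity in human liver HepG2 cells is tracked via a cis-element-driven reporter within a multiplexed set. mRNA induction is read by RT-PCR and capillary electrophoresis after 24 h, with DMSO as baseline.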

[14] = ATG_Oct_MLP_CIS: Attagene CIS-FACTORIAL HepG2 Assay for human Octamer-Binding Transcription Factor (Oct) (AID 2282993); details: HepG2 Attagene cis-factorial Oct reporter, mRNA; actives raise or lower the signal
Procedure, shortened: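 Readout is reporter transcript level from RT-PCR with fluorescent primer extension and capillary electrophoresis, fitted in both directions against DMSO. Transfected HepG2 reporter units report endogenous factor activity after 24 h dosing.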

[15] = biological target: Cellular tumor antigen p53 (Homo sapiens) (UniProt P04637); experiment: ATG_p53_CIS: Attagene CIS-FACTORIAL HepG2 Assay for human p53 Transcription Factor (AID 2282994); details: HepG2 p53 cis-element reporter, Attagene mRNA; actives raise or lower the signal
Chain of Cellular tumor antigen p53 (Homo sapiens) (P04637 whole entry, looked up, the tested form may be a part): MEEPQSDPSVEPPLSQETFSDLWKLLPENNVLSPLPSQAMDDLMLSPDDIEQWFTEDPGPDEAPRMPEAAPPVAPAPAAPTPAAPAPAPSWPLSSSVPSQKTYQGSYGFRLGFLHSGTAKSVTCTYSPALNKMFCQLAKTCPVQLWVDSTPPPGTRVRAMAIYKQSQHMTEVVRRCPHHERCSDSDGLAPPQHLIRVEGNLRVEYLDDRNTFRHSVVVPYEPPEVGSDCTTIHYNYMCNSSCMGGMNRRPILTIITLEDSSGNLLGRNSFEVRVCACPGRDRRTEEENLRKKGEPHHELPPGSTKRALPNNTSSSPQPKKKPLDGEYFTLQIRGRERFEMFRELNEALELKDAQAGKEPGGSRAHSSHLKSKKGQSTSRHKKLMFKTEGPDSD
Procedure, shortened: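 Steps: transfect HepG2 with multiplexed cis reporter constructs; dose chemicals 24 h; extract RNA, reverse-transcribe, PCR-amplify reporter sequences; FAM-label, HpaI-digest, resolve fragments by CE. Activity fitted both directions relative to DMSO.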

[16] = ATG_XTT_Cytotoxicity: Cytotoxicity Assessment in the Attagene TRANS-FACTORIAL HepG2 Assay (AID 2283584; active means hit-call score of the fitted dose curve at least 0.9, where 1 is the maximum)
Procedure, shortened: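 Cells: human HepG2, transiently transfected with MRTU reporter constructs. Exposure 24 h. Readout: XTT, cell number. Baseline/neg ctrl DMSO; loss-of-signal scored.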

[17] = ATG_GLI_CIS: Attagene CIS-FACTORIAL HepG2 Assay for human Zinc Finger Protein GLI1 (AID 2282945); details: HepG2, Attagene cis-factorial reporter mRNA, GLI element; actives raise or lower the signal
Procedure, shortened: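 HepG2 cells transiently transfected with cis-promoter multiplexed reporter units report endogenous transcription factor activity. After 24 h chemical exposure, reporter mRNA was quantified by RT-PCR, 6-FAM labelling, HpaI digestion and capillary electrophoresis, with bidirectional fitting against DMSO.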

[18] = biological target: Nuclear receptor subfamily 1 group I member 2 (Homo sapiens) (UniProt O75469); experiment: ATG_PXR_TRANS: Attagene TRANS-FACTORIAL HepG2 Assay for human Pregnane X Receptor (PXR) (AID 2283008; active means hit-call score of the fitted dose curve at least 0.9, where 1 is the maximum)
Chain of Nuclear receptor subfamily 1 group I member 2 (Homo sapiens) (O75469 whole entry, looked up, the tested form may be a part): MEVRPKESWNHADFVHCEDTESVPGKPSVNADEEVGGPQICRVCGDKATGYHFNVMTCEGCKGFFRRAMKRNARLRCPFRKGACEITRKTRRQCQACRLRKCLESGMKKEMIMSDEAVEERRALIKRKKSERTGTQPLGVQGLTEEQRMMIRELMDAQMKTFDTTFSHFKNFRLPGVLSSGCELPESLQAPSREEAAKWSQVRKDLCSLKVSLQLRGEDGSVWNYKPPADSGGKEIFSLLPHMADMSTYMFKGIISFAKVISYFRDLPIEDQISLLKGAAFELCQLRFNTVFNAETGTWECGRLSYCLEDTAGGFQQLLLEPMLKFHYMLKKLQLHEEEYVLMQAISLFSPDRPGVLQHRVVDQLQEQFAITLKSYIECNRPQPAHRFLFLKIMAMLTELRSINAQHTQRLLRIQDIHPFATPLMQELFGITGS
Procedure, shortened: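 HepG2 transfected (FuGene 6) with GAL4-UAS reporter units + PXR-Gal4 chimera; dosed 24 h. Total RNA → oligo(dT) RT → PCR → 6-FAM primer extension → HpaI cut → CE. Gain-of-signal vs DMSO.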

[19] = ATG_CRE_CIS: Attagene CIS-FACTORIAL HepG2 Assay for human cAMP Responsive Element (CRE) binding protein 3 (AID 2282926); details: HepG2 CRE cis-reporter, Attagene multiplexed mRNA; actives raise or lower the signal
Procedure, shortened: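 Assay format: transient reporter transfection of HepG2, 24 h treatment, total RNA isolation with DNase I step. Reporter abundance read by fluorescence after PCR and capillary separation; DMSO-normalised gain or loss fitting.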

Measured: outcome

O=C(O)c1ccccc1C(=O)O
inactive: [1] | [2] | [3] | [4] | [5] | [6] | [7] | [8] | [9] | [10] | [11] | [12] | [13] | [14] | [15] | [16]

C/C=C(\C)C(=O)OCC/C=C\CC
inactive: [1] | [2] | [17] | [3] | [4] | [5] | [6] | [7] | [8] | [9] | [10] | [11] | [13] | [14] | [15] | [18]

C1=CCC=C1
inactive: [19] | [1] | [2] | [17] | [4] | [5] | [7] | [8] | [9] | [10] | [11] | [12] | [13] | [14] | [16]
